In PubChem BioAssay (NCI) one finds growth data, which are given here for 15 molecules.

Molecules are shown by their SMILES. The panel holds about 83,000 compounds, 20% with a hit somewhere; the sample as a whole holds those more often.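 Compound tested at a single concentration for 48 hours in 96-well plates; a percent growth value below 10 was scored as active.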 A number with no mark means an inactive call. Calls of active or inactive are those of the source.

Test systems include NCI-H23 lung; NCI-H226 lung; NCI-H322M lung; HOP-62 NSCLC; NCI-H460 lung; NCI-H522 lung; A549/ATCC NSCLC; 786-0 renal; COLO 205 colon.
Holding throughout (experiment): NCI-60 one-dose screen, 48 h (100 = growth as untreated, 0 = no growth, -100 = all killed)
Conditions in all cases: 10 µM unless noted

Regarding `CC[n+]1ccc(Nc2ccc(NC(=O)c3ccc(Nc4cc[n+](CC)c5ccc([N+](=O)[O-])cc45)cc3)cc2)cc1`, the growth is 81.8% in the assay on NCI-H23 lung; 92.8% with NCI-H226 lung; 96.8% with NCI-H322M lung; 92.8% in the assay with HOP-62 NSCLC; 77% with NCI-H460 lung; 65.7% in the assay on NCI-H522 lung. In addition, the growth was 66.1% in the assay with A549/ATCC NSCLC, 101% with 786-0 renal and 69.8% in the assay on COLO 205 colon.
Consider `Cc1oc2c(C)c3oc(=O)cc(C)c3cc2c1CCl`, for which the growth in the assay on NCI-H23 lung was 84.9%; in the assay on NCI-H226 lung, 75.5%; in the assay with NCI-H322M lung, 75.9%; with HOP-62 NSCLC, 92.3%; with NCI-H460 lung, 91.8%; in the assay with NCI-H522 lung, 54.7%. Moreover, the growth is 88.5% with A549/ATCC NSCLC and 84.2% in the assay on 786-0 renal.
On to `O/N=C1\c2ccccc2-c2ccc(F)cc21`, for which the growth is 99.4% in the assay with NCI-H23 lung; 82.5% in the assay with NCI-H226 lung; 92.5% in the assay on NCI-H322M lung; 95.9% in the assay on HOP-62 NSCLC; 98.9% with NCI-H460 lung; 100% in the assay on NCI-H522 lung. Besides, the values for the growth in the assay on A549/ATCC NSCLC, with 786-0 renal and in the assay on COLO 205 colon were 100%, 104% and 73.7%, respectively.
Take `Cc1ccc(Nc2ccc(O)c3c2C(=O)c2c(O)ccc(Nc4ccc(C)cc4)c2C3=O)cc1`: the growth with NCI-H23 lung is 101%; in the assay on NCI-H226 lung, 95.6%; in the assay with NCI-H322M lung, 128%; in the assay on HOP-62 NSCLC, 101%; in the assay on NCI-H460 lung, 105%; in the assay with NCI-H522 lung, 94.8%. The growth in the assay on A549/ATCC NSCLC was 99.1%; with 786-0 renal, 102%; in the assay on COLO 205 colon it was 108%.
For `CC1CC(C)(C)OB(OC(C)CC(C)(C)OB2OC(C)CC(C)(C)O2)O1` (centres undefined), the growth in the assay with NCI-H23 lung is 93%; in the assay with NCI-H226 lung, 107%; in the assay on NCI-H322M lung, 102%; in the assay with HOP-62 NSCLC, 91.6%; in the assay on NCI-H460 lung, 111%; in the assay with NCI-H522 lung, 81.6%. The growth with A549/ATCC NSCLC is 93.8%; in the assay with 786-0 renal it was 98.4%; with COLO 205 colon, 93.8%.
Take `CCN1CCCC(Nc2cc(C)nc(/N=C(/N)Nc3ccc(Cl)c(Cl)c3)n2)C1` (centres undefined): the growth in the assay with NCI-H23 lung was 33.2%; with NCI-H226 lung, 32.2%; in the assay on NCI-H322M lung, -17.1% (active); in the assay on HOP-62 NSCLC, -7.52% (active); in the assay on NCI-H460 lung, -18.8% (active); with NCI-H522 lung it was -69.5% (active). The figures for the growth in the assay with A549/ATCC NSCLC and with 786-0 renal were -25.1% (active) and -82.7% (active), respectively.
As to `O=C(Nc1ccc(Cl)c(Cl)c1)Nc1ccccc1O`, the growth with NCI-H23 lung was 64.9%; with NCI-H226 lung, 96.9%; in the assay with NCI-H322M lung, 87.3%; in the assay on HOP-62 NSCLC, 88.8%; with NCI-H460 lung it was 79.5%; with NCI-H522 lung it was 26.8%. For the same molecule, the growth in the assay on A549/ATCC NSCLC is 37.2%; in the assay with 786-0 renal, 99.6%.
Turning to `NC(=S)N/N=C\c1nccc2c(C(F)(F)F)cccc12`, the growth with NCI-H23 lung is 13.4%; in the assay with NCI-H226 lung it was -0.105% (active); in the assay on NCI-H322M lung, 4.15% (active); in the assay with HOP-62 NSCLC it was -5.75% (active); in the assay on NCI-H460 lung it was 0.121% (active); with NCI-H522 lung, -30.5% (active). In addition, the growth is 3.44% (active) with A549/ATCC NSCLC, -24.7% (active) with 786-0 renal and 17.8% with COLO 205 colon.
Consider `O=C(C[P+](c1ccccc1)(c1ccccc1)c1ccccc1)c1ccccc1`, for which the growth in the assay on NCI-H23 lung is 91.9%; in the assay with NCI-H226 lung it was 99.4%; with NCI-H322M lung it was 92.2%; in the assay with HOP-62 NSCLC, 94.7%; in the assay with NCI-H460 lung it was 97.7%; with NCI-H522 lung, 61.4%. Besides, the values for the growth in the assay with A549/ATCC NSCLC and in the assay on 786-0 renal were 90.1% and 99.6%, respectively.
For `NC(=S)N/N=C/c1ncccc1O`, the growth was -6.55% (active) with NCI-H23 lung; 39% in the assay on NCI-H226 lung; 40.2% with NCI-H322M lung; 17.8% with HOP-62 NSCLC; 8.78% (active) in the assay with NCI-H460 lung; 26% in the assay on NCI-H522 lung. Besides, the growth in the assay with A549/ATCC NSCLC was 28%; with 786-0 renal, -17.1% (active); with COLO 205 colon it was 11.2%.
With `CN(C)c1ccc(/C=C/c2cc[n+](C)c(/C=C/c3ccc(N(C)C)cc3)c2)cc1`, the growth with NCI-H23 lung is 10.5%; with NCI-H226 lung, 34.1%; in the assay on NCI-H322M lung, -9.9% (active); in the assay with HOP-62 NSCLC it was 19.3%; with NCI-H460 lung, 10.6%; in the assay with NCI-H522 lung, -20.2% (active). For the same molecule, the results for the growth in the assay with A549/ATCC NSCLC, with 786-0 renal and in the assay with COLO 205 colon were 14.5%, 22.6% and -68.7% (active), respectively.
With `CCCCCCCCCCCCSC(=N)N`, the growth with NCI-H23 lung was 87.4%; in the assay with NCI-H226 lung, 107%; with NCI-H322M lung it was 68.7%; with HOP-62 NSCLC, 58.3%; with NCI-H460 lung, -28% (active); with NCI-H522 lung, 88.5%. Besides, the growth with A549/ATCC NSCLC was 40.9%; in the assay with 786-0 renal, -37.7% (active); with COLO 205 colon, -95.1% (active).
As to `COc1ccc(C(OCC2OC(n3ccc(NC(=O)c4ccccc4)nc3=O)C(O)C2O)(c2ccccc2)c2ccccc2)cc1` (centres undefined), the growth is 54.8% in the assay on NCI-H23 lung; 29.9% with NCI-H226 lung; 109% in the assay with NCI-H322M lung; 85.3% in the assay with HOP-62 NSCLC; 15.5% with NCI-H460 lung; 67.9% in the assay on NCI-H522 lung. Moreover, the results for the growth in the assay with A549/ATCC NSCLC and in the assay on 786-0 renal were 28.1% and 52.5%, respectively.
In the case of `N#Cc1c2ccccc2nc2ccccc12`, the growth with NCI-H23 lung is 100%; with NCI-H226 lung it was 93.8%; with NCI-H322M lung it was 110%; in the assay with HOP-62 NSCLC, 108%; in the assay on NCI-H460 lung it was 101%; with NCI-H522 lung it was 101%. Moreover, the values for the growth in the assay with A549/ATCC NSCLC and in the assay with 786-0 renal were 92.8% and 97.7%, respectively.
Take `COc1cc2c(c(OC)c1OC)-c1ccc(NCc3ccccc3)c(=O)cc1[C@@H](NC(C)=O)CC2`: the growth with NCI-H23 lung is 25.9%; with NCI-H226 lung, -12.4% (active); with NCI-H322M lung it was 50.1%; in the assay on HOP-62 NSCLC, 26.9%; with NCI-H460 lung, 4.14% (active); in the assay with NCI-H522 lung it was -10.3% (active). Further, the growth was 14.5% in the assay with A549/ATCC NSCLC, 21.9% with 786-0 renal and -82.4% (active) in the assay with COLO 205 colon.
